This is a sample that favours compounds with a hit; in the whole collection about 17% have one here.
TDP1 cell CPT – qHTS for Inhibitors of human tyrosyl-DNA phosphodiesterase 1 (TDP1): qHTS in cells in presence of CPT. 420,000 compounds, 12% hits. Potency, µM (titrated, usually from 46.2 µM), most hits filed as inhibitors. AID 686979, 2013. chicken DT40 Tdp1-/-;hTDP1 cells + 20 nM CPT, ATP luminescence, 48 h; also: nearly all actives have a fitted effect of over 55% in size
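Cell growth measured by CellTiter-Glo luminescence after a minimum 48 h, 37 C compound exposure with 20 nM CPT in Tdp1-knockout DT40 cells stably expressing hTDP1, seeded 400/well; qHTS titration format.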
S2 tox – Viability Counterscreen for Primary qHTS for Inhibitors of ATXN expression. 400,000 compounds, 0.49% hits. S2 cells (HEK-293 line with an ATXN2-luciferase reporter) viability, CellTiter-Fluor protease fluorescence, 24 h. Potency, µM (titrated, usually from 56.7 µM), usual class: cytotoxic; also: nearly all actives have a fitted effect of over 40% in size
TDP1 cell noCPT – qHTS for Inhibitors of human tyrosyl-DNA phosphodiesterase 1 (TDP1): qHTS in cells in absence of CPT; DT40 Tdp1-/- hTDP1 cells, no CPT, ATP luminescence, 48 h; Potency, µM (top dose mostly 46.2 µM), hits mostly inhibitors; 420,000 compounds, 15% hits; AID 686978, 2013; also: nearly all actives have a fitted effect of over 55% in size
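Chicken DT40 Tdp1-/- cells stably complemented with human TDP1 were seeded at 400 cells/well with DMSO in place of 20 nM camptothecin. After compound pinning, cells grew at least 48 hr at 37 °C; viability read by CellTiter-Glo luminescence.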
TGFb inhibitor – qHTS for Inhibitors of TGF-b; HepG2 CAGA-GFP TGF-b/SMAD3 reporter, GFP fluorescence, 18 h; TGF-beta stimulated, 500 pg/mL final; Potency, µM (series often up to 46.1 µM), most hits filed as inhibitors; 410,000 compounds, 1.2% hits; AID 588855, 2011; also: nearly all actives have a fitted effect of over 65% in size
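First, reporter cells (HEPG2 CAGA-GFP) rested 2 h at 37 degrees C. Next, compounds were pinned in and TGF-beta added to 500 pg/mL final. After 18 h, GFP was imaged per cell and summed per well.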
ATXN2 expr inh – Primary qHTS for Inhibitors of ATXN expression. HEK-293 ATXN2-luciferase reporter, luminescence, 24 h. Potency, µM (highest dose often 57 µM), actives largely listed as inhibitors. AID 1745845, 2022. 360,000 compounds, 0.72% hits; also: nearly all actives have a fitted effect of over 55% in size
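qHTS (up to 57 uM final) was run with 24 h compound exposure of reporter cells at 37 °C. Each well was multiplexed: SteadyGlo luminescence measured ATXN2-luciferase expression after a fluorogenic Gly-Phe-AFC viability readout (25 uM final).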
HepG2 tox – qHTS for Inhibitors of TGF-b: Cytotox Counterscreen. Potency, µM (highest dose often 46.1 µM), most hits filed as cytotoxic. HepG2 CAGA-GFP viability, ATP luminescence, 18 h. AID 588856, 2011. 410,000 compounds, 0.76% hits
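HepG2 CAGA-GFP cells (1000/well, DMEM with 1% FBS) received compound, then TGF-beta at 500 pg/mL final, and were incubated 18 hours at 37 degrees C. Viability was read by CellTiter-Glo luminescence. Media-only wells were set as complete cell-killing and DMSO as no toxicity.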
Each line names hits and unclear results; the compound was inactive in the other large screens. Calls follow the shape of the dose curve; as a rule, active = well fitted curve in the direction sought with a large enough effect; inconclusive = small, poorly fitted or top-dose-only effect, or another doubt; inactive = no such curve, though single readings can be large; an effect the other way counts as inactive or inconclusive.

CCc1ccc(C2c3[nH]c4ccccc4c3CCN2C(=O)c2cc[n+]([O-])cc2)cc1 (stereo not drawn)	TDP1 cell CPT 26µM, TDP1 cell noCPT 16µM (no result: ATXN2 expr inh)
CCCCOC(=O)c1ccc(NC(=O)c2ccccc2OC)cc1	TDP1 cell CPT 21µM, TDP1 cell noCPT inconclusive
CCC(=O)NC(=S)Nc1ccc(NC(=O)c2cccc([N+](=O)[O-])c2C)cc1	TDP1 cell CPT inconclusive, TDP1 cell noCPT inconclusive
COc1ccc(Cl)cc1NS(=O)(=O)c1cc(-c2cc(C)no2)ccc1C	TDP1 cell CPT 6.51µM, TDP1 cell noCPT 7.31µM (no result: S2 tox, ATXN2 expr inh)
CCCn1c(CN2CCN(C(=O)OCC)CC2)nc2cc(NC(=O)CC)ccc21	TDP1 cell CPT 3.26µM, TDP1 cell noCPT 4.61µM, TGFb inhibitor inconclusive
CCOC(=O)C1(Cc2ccc(Cl)cc2)CCN(CCCn2cccn2)CC1	TDP1 cell CPT inconclusive, TDP1 cell noCPT 20.6µM
CC(C)C1C(=O)N(Cc2cn(CC3CCCCC3)nn2)CCS(=O)(=O)N1Cc1ccc(-c2ccc(Cl)cc2)cc1 (stereo not drawn)	TDP1 cell CPT 9.2µM, TDP1 cell noCPT 7.3µM, TGFb inhibitor inconclusive, ATXN2 expr inh inconclusive
CCN(CC)c1ccc(NC(=O)CCc2nnc3ccc(N4CCCC4)nn23)c(C)c1	TDP1 cell CPT 15µM, TDP1 cell noCPT 23µM
Cc1cc(-n2c(SCC(=O)NCc3ccccc3)nc3ccsc3c2=O)ccc1Cl	TDP1 cell CPT 16µM, TDP1 cell noCPT inconclusive (no result: S2 tox, ATXN2 expr inh)
COc1cc(NC(=O)CC(C)S(=O)(=O)c2ccc3c(c2)CCN3C(C)=O)cc(OC)c1OC (stereo not drawn)	none
O=C(CSc1nc2ccccc2n1Cc1ccccc1)NCc1ccccc1	S2 tox inconclusive, TDP1 cell noCPT 23µM, TGFb inhibitor inconclusive
CCCCn1c(N)c(N(CC)C(=O)c2ccc(C#N)cc2)c(=O)[nH]c1=O	none
CCSc1nc(O)cc(=O)[nH]1	none (no result: ATXN2 expr inh)
CC(CC(=O)O)Nc1ccccc1O (stereo not drawn)	TDP1 cell CPT 20.6µM, TDP1 cell noCPT inconclusive
Cc1ccc(C)c(NS(=O)(=O)c2cc(C(=O)NCc3ccccn3)ccc2C)c1	TDP1 cell CPT inconclusive, TDP1 cell noCPT 29.1µM
COc1ccccc1N(CC(=O)Nc1ccc(Cc2ccncc2)cc1)S(=O)(=O)c1ccccc1	TDP1 cell CPT 23µM, S2 tox inconclusive, TDP1 cell noCPT inconclusive, ATXN2 expr inh inconclusive
CCn1cc2nc(SCc3ccc(F)cc3)n(Cc3ccc(Cl)cc3)c(=O)c2n1	TDP1 cell CPT 6.51µM, TDP1 cell noCPT 3.26µM
O=C(Nc1ccccc1C(=O)NCCCN1CCOCC1)c1cccc([N+](=O)[O-])c1	none
CCOC(=O)NC(=O)c1cn(CCN(C)C)c(=O)[nH]c1=O	none
COc1cccc(C2=CC(c3cccs3)n3nnnc3N2)c1 (stereo not drawn)	TDP1 cell CPT 2.3µM, TDP1 cell noCPT 3.3µM
CC(=O)C(=Nc1cccc(Cl)c1)NNc1ccccc1C	TDP1 cell CPT inconclusive, TDP1 cell noCPT 15µM
O=c1oc2ccc(F)cc2cc1-c1nc(-c2cccs2)no1	none (no result: S2 tox, ATXN2 expr inh)
CC(C)n1c(CN(C)Cc2ccccc2)nc2c1c(=O)n(C)c(=O)n2C	TDP1 cell CPT 0.73µM, S2 tox inconclusive, TDP1 cell noCPT 0.41µM, ATXN2 expr inh inconclusive
O=C(CCc1c[nH]c2ccccc12)N1CCN(S(=O)(=O)c2ccccc2)CC1	TDP1 cell CPT inconclusive, TDP1 cell noCPT inconclusive
CCN(CC)CC(O)COC(c1ccccc1)c1ccccc1 (stereo not drawn)	none
Cc1ccc(OCCCCN2CCCCC2)c(C)c1	none

Screening data from PubChem BioAssay.
